Experimental data reported in PubChem BioAssay (EPA / NIEHS).
Where “and” joins values, the source holds several entries; their conditions need not be identical. Equal entries are not always repeated. Records with an inconclusive call do not appear. The source holds several records for some structures; these can differ, active in one and inactive in another. Calls of active or inactive are those of the source. How the source made its calls: active means hit-call score of the fitted dose curve at least 0.9, where 1 is the maximum; inconclusive means response in the unintended direction; inactive means score below 0.9.

What was measured:
NCBI gene 100848466 = assay: NVS_NR_bPR: NovaScreen (NVS) Nuclear Receptor Binding Assay for bovine Progextron Receptor (PR) (AID 2283343);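 on AC50: actives lower bound radioligand signal below DMSO meaning displacement of the label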
In short: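 Competitive radioligand binding with membranes from bovine uterus, scintillation read-out at 18 h post-dose. Compounds first tested in duplicate at 25 uM, then actives in concentration series; loss-of-signal relative to DMSO.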

[1] = target: Androgen Receptor/SRC-1 Co-activator, AR (gene 367) (UniProt P10275); assay: OT_AR_ARSRC1_0960: Odyssey Thera (OT) 16-hour HEK293T Protein-Complementation Assay for Androgen Receptor/SRC-1 Co-activator (AID 2283353);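 further: actives raise the signal above DMSO so potency reflects increased AR and SRC-1 complex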
In short: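 Stable HEK293T line carries AR and SRC-1 each linked to a Venus fragment; chemicals are applied for 16 h, cells imaged at two wavelengths, and the 488 nm nucleus/cytoplasm ratio is taken as the signal, rising relative to DMSO.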

[2] = target: Androgen Receptor/SRC-1 Co-activator, AR (gene 367) (UniProt P10275); assay: OT_AR_ARSRC1_0480: Odyssey Thera (OT) 8-hour HEK293T Protein-Complementation Assay for Androgen Receptor/SRC-1 Co-activator (AID 2283354);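 further: hits raise the complementation signal above DMSO so AC50 marks enhancers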
In short: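 Reconstituted split-Venus YFP signal from AR–SRC-1 interaction, read by imaging 8 h post-dose in stable HEK293T lines. The 488 nm nucleus-to-cytoplasm ratio (≥400 cells/image) was fitted upward against DMSO.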

[3] = target: Estrogen receptor beta (Homo sapiens) (UniProt Q92731); assay: OT_ER_ERbERb_0480: Odyssey Thera (OT) 8-hour HEK293T Protein-Complementation Assay for Estrogen Receptor-beta/-beta Homodimer (AID 2283357);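 further: active means signal gain over DMSO baseline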
In short: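 ER-beta LBD homodimer PCA stably expressed in HEK293T; 8 h compound exposure, then formaldehyde fixation and Draq5 staining. Gain in nuclear/cytoplasmic fluorescence intensity versus DMSO vehicle, read on laser scanning cytometer.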

[4] = target: Retinoic acid receptor alpha (Homo sapiens) (UniProt P10276); assay: NVS_NR_hRAR_Antagonist: NovaScreen (NVS) Nuclear Receptor Binding Assay for human Retinoic Acid Alpha Receptor Antagonism (RAR) (AID 2283358)
In short: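 RARalpha antagonism was read by TR-FRET as loss of binding signal versus DMSO, 2 h after chemical addition, in a biochemical format. Single-concentration duplicates (25 uM) were run first, and actives were retested in concentration series.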

[5] = target: bovine Estrogen Receptor (ER), ESR1 (gene 407238) (UniProt P49884); assay: NVS_NR_bER: NovaScreen (NVS) Nuclear Receptor Binding Assay for bovine Estrogen Receptor (ER) (AID 2283345);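 further: actives lower the bound radioligand count which means they displace the ER ligand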
In short: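 Displacement of a radioligand from estrogen receptor in bovine uterine membrane preparations; scintillation signal taken at 18 hours, DMSO as baseline. Single-concentration duplicates (25 uM) preceded concentration-response follow-up of actives.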

[6] = target: Estrogen receptor (Homo sapiens) (UniProt P03372); assay: NVS_NR_hER: NovaScreen (NVS) Nuclear Receptor Binding Assay for human Estrogen Receptor (ER) (AID 2283348)
In short: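 Cell-free MCF7-derived ER preparation, specific radioligand displaced by test compound, read by scintillation counting 18 h post-dosing. Duplicate single-point 25 uM screen, then concentration-response confirmation; DMSO baseline.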

[7] = target: Estrogen receptor (Homo sapiens) (UniProt P03372); assay: OT_ER_ERaERa_0480: Odyssey Thera (OT) 8-hour HEK293T Protein-Complementation Assay for Estrogen Receptor-alpha/-alpha Homodimer (AID 2283351);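 further: rise in fluorescence from reassembled reporter fragments on ERα LBD homodimer in nucleus or whole cell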
In short: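 Cells were treated for 8 hours, then imaged on a laser scanning plate cytometer. Complementation of reporter fragments fused to the human ERα ligand-binding domain (residues 310-547) in HEK293T gave fluorescence, and gain of signal over vehicle was fitted.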

[8] = tested on: guinea pig Histamine Receptor (H2), gene 100729734; assay: NVS_GPCR_gH2: NovaScreen (NVS) G Protein-Coupled Receptor Assay for guinea pig Histamine Receptor (H2) (AID 2283342)
In short: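 Guinea pig striatal membrane preparation with specific radioligand; bound counts measured by filtration and scintillation 1 h post-dosing, DMSO as baseline. Chemicals passing a 25 uM duplicate screen were titrated to a 50 uM maximum.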

[9] = target: Bile acid receptor (Homo sapiens) (UniProt Q96RI1); assay: NVS_NR_hFXR_Antagonist: NovaScreen (NVS) Nuclear Receptor Binding Assay for human Farnesoid X Receptor Antagonism (FXR) (AID 2283350)
In short: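 Antagonist-format time-resolved FRET binding assay with extracted human receptor protein, read 1 hour after compound addition. Compounds first screened at 25 uM in duplicate, then actives tested in concentration series, with loss of signal relative to DMSO.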

[10] = target: Estrogen receptor (Homo sapiens) (UniProt P03372); assay: OT_ER_ERaERa_1440: Odyssey Thera (OT) 24-hour HEK293T Protein-Complementation Assay for Estrogen Receptor-alpha/-alpha Homodimer (AID 2283349);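 further: hits raise fluorescence above DMSO for agonists and antagonists alike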
In short: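 HEK293T, stable ERα LBD (aa 310-547) homodimer PCA; 24 h compound exposure; mean fluorescence intensity (nuclear for agonists, nuclear plus cytoplasmic for antagonists) vs vehicle; positive fitting direction, DMSO baseline.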

[11] = target: T1, Estrogen receptor (Homo sapiens) + Estrogen receptor beta (Homo sapiens) (UniProt P03372+Q92731); assay: OT_ER_ERaERb_0480: Odyssey Thera (OT) 8-hour HEK293T Protein-Complementation Assay for Estrogen Receptor-alpha/-beta Heterodimer (AID 2283352)
In short: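 Human HEK293T cells were treated for 8 hours and receptor heterodimerisation was detected through reconstitution of a fluorescent reporter split between ER-alpha and ER-beta ligand-binding domains. Activity was analysed as gain of signal against DMSO.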

[12] = target: T1, Estrogen receptor (Homo sapiens) + Estrogen receptor beta (Homo sapiens); assay: OT_ER_ERaERb_1440: Odyssey Thera (OT) 24-hour HEK293T Protein-Complementation Assay for Estrogen Receptor-alpha/-beta Homodimer (AID 2283356);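 further: heteromer of ER alpha and ER beta binding domains; hits raise reporter fluorescence and both agonists and antagonists give an increase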
In short: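 24 h exposure; HEK293T PCA cells with ERα/ERβ LBD fragments; signal rise in nuclear or whole-cell fluorescence over vehicle.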

PGR (gene 5241) = PGR (gene 5241) (UniProt P06401); assay: NVS_NR_hPR: NovaScreen (NVS) Nuclear Receptor Binding Assay for human Progestron Receptor (PR) (AID 2283360);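 further: active means loss of bound radioligand signal versus DMSO baseline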
In short: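 T47D-derived receptor preparation, cell-free, with tritiated or iodinated radioligand displacement measured by scintillation 18 h post-dosing. Single 25 uM duplicate screen, then concentration series; signal loss relative to DMSO.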

[13] = target: chimpanzee Androgen Receptor (AR), AR (gene 747460) (UniProt O97775); assay: NVS_NR_cAR: NovaScreen (NVS) Nuclear Receptor Binding Assay for chimpanzee Androgen Receptor (AR) (AID 2283346);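 further: radioligand displacement from AR measured by scintillation counting in a cell-free assay; a loss of bound radioligand signal versus DMSO counts as binding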
In short: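 Cell-free competition binding with insect-cell (Sf9/Sf21) extracted chimpanzee AR; scintillation signal from lysate at 72 h. Screened in duplicate at 25 uM, then concentration-response for actives; fitting relative to DMSO.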

[14] = target: human Peroxisome Proliferator-activated Receptor alpha (PPARa), PPARA (gene 5465) (UniProt Q07869); assay: NVS_NR_hPPARa: NovaScreen (NVS) Nuclear Receptor Binding Assay for human Peroxisome Proliferator-activated Receptor alpha (PPARa) (AID 2283359);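 further: activity means loss of TR-FRET signal versus DMSO baseline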
In short: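 Loss of TR-FRET binding signal relative to DMSO was measured 1 h after chemical addition to extracted receptor protein. Chemicals were first tested in duplicate at 25 uM, and actives were followed up in concentration series.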

[15] = target: human Thyroid Receptor Alpha (TRa), THRA (gene 7067) (UniProt P10827); assay: NVS_NR_hTRa_Antagonist: NovaScreen (NVS) Nuclear Receptor Binding Assay for human Thyroid Receptor Alpha Antagonism (TRa) (AID 2283362)
In short: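 In this biochemical format, receptor protein is dosed with chemical and read after 1 hour via AlphaLISA. Decreases from the DMSO baseline indicate antagonist activity; screening used 25 uM in duplicate before concentration-response confirmation.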

[16] = target: Retinoic acid receptor alpha (Homo sapiens) (UniProt P10276); assay: NVS_NR_hRARa_Agonist: NovaScreen (NVS) Nuclear Receptor Binding Assay for human Retinoic Acid Alpha Receptor Agonism (RAR) (AID 2283361)
In short: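 Agonist-mode TR-FRET binding format using extracted protein, measured at 2 h post-dosing. Initial duplicate single-point screen at 25 uM preceded concentration series for actives; activity was normalized to DMSO baseline.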

[17] = target: human Constitutive Androstane Receptor (CAR), NR1I3 (gene 9970) (UniProt Q14994); assay: NVS_NR_hCAR_Antagonist: NovaScreen (NVS) Nuclear Receptor Binding Assay for human Constitutive Androstane Receptor Antagonism (CAR) (AID 2283344)
In short: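 Single 25 uM duplicate primary screen, with concentration-series follow-up on actives. Cell-free binding format run in antagonist mode, TR-FRET signal taken 1 h post-dose; activity is signal loss relative to DMSO.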

[18] = target: rat Mineralocorticoid Receptor (MR), Nr3c2 (gene 25672) (UniProt P22199); assay: NVS_NR_rMR: NovaScreen (NVS) Nuclear Receptor Binding Assay for rat Mineralocorticoid Receptor (MR) (AID 2283355)
In short: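 Primary HTS ran in duplicate at a single 25 uM concentration, with concentration-series follow-up for actives. Receptor source: adrenalectomized rat brain supernatant, cell-free. Radioligand displacement read by scintillation at 24 h, relative to DMSO baseline.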

Measured: AC50

Retinoic acid receptor alpha (Homo sapiens), sequence (P10276 whole entry, looked up): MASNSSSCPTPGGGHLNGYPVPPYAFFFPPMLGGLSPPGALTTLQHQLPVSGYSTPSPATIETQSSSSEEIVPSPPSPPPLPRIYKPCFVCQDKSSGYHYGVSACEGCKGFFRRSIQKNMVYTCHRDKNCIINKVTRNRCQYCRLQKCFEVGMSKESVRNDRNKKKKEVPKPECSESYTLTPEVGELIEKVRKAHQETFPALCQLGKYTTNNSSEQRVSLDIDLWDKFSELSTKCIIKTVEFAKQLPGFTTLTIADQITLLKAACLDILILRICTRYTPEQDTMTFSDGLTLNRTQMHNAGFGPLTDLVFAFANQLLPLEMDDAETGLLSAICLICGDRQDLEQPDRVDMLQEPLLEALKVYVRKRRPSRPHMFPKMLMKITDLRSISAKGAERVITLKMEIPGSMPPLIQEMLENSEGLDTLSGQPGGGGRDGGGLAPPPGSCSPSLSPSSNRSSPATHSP
bovine Estrogen Receptor (ER), ESR1 (gene 407238), sequence (P49884 whole entry, looked up): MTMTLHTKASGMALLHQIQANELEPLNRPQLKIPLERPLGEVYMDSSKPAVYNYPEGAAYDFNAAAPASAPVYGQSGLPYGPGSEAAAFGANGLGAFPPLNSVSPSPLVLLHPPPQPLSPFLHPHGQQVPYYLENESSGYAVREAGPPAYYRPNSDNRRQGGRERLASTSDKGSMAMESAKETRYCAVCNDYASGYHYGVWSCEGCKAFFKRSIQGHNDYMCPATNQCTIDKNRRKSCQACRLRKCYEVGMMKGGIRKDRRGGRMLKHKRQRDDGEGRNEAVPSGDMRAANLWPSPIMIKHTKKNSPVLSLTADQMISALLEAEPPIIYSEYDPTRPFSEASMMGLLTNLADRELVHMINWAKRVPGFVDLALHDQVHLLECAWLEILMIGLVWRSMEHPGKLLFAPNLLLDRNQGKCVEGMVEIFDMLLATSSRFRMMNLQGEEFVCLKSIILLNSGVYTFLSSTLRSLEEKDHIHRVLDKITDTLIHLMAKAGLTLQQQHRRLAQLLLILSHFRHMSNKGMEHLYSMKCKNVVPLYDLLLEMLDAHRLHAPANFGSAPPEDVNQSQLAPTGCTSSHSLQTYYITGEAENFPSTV
Estrogen receptor beta (Homo sapiens), sequence (Q92731 whole entry, looked up, the tested form may be a part): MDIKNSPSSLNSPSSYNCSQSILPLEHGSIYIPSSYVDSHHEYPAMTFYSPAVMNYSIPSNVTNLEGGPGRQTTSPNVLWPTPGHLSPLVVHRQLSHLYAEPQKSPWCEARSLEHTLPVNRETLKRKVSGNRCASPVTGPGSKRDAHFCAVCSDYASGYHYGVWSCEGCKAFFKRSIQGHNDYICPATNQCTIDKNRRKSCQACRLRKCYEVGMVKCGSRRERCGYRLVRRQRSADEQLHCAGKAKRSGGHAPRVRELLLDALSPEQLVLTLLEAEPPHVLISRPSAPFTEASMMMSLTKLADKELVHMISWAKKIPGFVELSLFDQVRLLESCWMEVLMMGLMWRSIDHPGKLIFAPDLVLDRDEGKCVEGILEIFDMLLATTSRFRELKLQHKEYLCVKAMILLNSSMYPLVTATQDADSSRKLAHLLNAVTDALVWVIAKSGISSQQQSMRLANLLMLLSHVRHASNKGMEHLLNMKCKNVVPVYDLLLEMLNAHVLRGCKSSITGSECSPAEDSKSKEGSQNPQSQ
Androgen Receptor/SRC-1 Co-activator, AR (gene 367), sequence (P10275 whole entry, looked up, the tested form may be a part): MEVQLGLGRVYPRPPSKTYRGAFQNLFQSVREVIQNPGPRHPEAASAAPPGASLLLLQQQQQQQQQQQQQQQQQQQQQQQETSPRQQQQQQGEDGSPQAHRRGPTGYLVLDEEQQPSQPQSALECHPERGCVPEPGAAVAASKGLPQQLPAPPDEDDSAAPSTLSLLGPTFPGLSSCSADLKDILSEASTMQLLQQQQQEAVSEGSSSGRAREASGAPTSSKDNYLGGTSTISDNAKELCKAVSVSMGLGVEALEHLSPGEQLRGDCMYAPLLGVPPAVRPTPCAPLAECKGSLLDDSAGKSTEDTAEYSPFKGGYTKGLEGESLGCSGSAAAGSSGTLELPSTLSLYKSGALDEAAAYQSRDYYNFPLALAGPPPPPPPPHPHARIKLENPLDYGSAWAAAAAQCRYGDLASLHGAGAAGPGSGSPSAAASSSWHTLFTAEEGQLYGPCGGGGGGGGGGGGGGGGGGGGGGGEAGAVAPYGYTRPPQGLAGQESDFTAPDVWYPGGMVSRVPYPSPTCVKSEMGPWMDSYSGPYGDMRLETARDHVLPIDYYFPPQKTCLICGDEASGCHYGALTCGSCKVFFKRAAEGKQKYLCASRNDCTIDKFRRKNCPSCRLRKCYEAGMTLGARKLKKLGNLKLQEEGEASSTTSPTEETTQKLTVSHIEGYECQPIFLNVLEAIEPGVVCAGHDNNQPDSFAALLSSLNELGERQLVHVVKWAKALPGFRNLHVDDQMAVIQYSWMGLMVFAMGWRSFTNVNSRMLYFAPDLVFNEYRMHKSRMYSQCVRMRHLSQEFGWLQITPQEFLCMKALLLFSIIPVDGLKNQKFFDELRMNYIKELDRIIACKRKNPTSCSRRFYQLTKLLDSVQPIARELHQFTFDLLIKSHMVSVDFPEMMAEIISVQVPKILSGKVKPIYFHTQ
human Thyroid Receptor Alpha (TRa), THRA (gene 7067), sequence (P10827 whole entry, looked up): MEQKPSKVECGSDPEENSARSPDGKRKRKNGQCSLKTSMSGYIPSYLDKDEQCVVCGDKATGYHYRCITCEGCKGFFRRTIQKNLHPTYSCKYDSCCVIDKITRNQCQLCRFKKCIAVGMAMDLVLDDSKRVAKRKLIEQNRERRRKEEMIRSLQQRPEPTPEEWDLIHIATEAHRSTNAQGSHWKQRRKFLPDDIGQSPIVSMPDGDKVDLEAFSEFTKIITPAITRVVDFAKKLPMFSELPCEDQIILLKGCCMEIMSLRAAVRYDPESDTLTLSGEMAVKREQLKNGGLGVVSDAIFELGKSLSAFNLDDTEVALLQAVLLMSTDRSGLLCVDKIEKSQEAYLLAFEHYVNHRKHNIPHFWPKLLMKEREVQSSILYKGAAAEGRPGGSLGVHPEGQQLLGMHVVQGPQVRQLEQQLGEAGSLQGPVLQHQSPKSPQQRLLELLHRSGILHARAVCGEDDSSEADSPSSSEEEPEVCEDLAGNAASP
human Constitutive Androstane Receptor (CAR), NR1I3 (gene 9970), sequence (Q14994 whole entry, looked up): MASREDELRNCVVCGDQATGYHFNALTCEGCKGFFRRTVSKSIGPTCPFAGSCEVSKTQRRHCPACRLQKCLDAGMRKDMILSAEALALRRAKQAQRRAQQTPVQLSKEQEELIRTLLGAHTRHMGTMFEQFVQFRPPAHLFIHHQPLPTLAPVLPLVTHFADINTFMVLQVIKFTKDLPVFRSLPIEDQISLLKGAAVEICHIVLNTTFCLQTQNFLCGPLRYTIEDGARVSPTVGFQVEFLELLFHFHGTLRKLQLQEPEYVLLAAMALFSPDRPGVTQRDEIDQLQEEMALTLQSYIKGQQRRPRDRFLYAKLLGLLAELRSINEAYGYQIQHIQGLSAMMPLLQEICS
PGR (gene 5241), sequence (P06401 whole entry, looked up): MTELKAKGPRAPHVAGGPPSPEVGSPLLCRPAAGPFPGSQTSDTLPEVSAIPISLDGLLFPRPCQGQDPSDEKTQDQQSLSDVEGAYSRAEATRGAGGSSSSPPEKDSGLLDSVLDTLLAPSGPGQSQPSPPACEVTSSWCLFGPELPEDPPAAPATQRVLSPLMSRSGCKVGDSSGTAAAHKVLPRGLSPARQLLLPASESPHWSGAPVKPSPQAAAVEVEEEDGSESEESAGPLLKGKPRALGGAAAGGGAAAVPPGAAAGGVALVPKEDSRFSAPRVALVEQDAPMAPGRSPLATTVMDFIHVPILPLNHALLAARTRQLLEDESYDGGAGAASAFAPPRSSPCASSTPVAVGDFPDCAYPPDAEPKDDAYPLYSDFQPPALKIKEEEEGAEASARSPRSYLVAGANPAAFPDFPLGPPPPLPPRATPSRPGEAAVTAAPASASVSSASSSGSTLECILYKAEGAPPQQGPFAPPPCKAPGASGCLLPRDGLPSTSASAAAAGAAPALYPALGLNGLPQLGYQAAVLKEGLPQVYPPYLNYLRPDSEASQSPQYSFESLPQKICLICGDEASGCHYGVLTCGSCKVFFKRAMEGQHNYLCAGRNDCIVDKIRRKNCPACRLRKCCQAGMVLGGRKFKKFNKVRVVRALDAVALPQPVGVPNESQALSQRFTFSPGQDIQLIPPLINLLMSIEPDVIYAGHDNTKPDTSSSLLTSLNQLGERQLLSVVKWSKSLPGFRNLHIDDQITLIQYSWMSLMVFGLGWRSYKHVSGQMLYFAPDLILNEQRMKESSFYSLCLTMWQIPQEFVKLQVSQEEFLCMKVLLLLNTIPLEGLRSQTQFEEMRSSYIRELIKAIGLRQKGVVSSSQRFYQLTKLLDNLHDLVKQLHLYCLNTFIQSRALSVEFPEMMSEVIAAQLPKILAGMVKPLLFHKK
Estrogen receptor (Homo sapiens), sequence (P03372 whole entry, looked up, the tested form may be a part): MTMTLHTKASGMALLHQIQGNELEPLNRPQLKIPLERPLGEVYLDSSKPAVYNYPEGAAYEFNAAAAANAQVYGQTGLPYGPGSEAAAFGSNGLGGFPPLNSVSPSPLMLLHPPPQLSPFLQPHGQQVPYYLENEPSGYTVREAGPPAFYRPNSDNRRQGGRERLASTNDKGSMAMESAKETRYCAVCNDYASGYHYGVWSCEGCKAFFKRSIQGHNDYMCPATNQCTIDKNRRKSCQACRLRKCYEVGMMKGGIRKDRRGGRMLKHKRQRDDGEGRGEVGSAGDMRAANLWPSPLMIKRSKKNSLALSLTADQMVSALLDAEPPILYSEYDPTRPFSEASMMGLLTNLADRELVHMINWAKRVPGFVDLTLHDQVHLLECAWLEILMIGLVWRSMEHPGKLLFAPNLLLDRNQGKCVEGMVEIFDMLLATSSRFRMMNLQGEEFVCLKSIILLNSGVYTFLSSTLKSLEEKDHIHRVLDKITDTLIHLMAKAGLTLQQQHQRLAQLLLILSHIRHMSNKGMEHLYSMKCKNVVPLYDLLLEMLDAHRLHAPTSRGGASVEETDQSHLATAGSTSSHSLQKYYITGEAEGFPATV

O=C1OC(c2ccc(O)cc2)(c2ccc(O)cc2)c2ccccc21
inactive: NCBI gene 100848466 | [4]
active: [1] 35.3 µM | [2] 60.1 µM | [3] 12 µM

Cc1ccc(-c2cc(C(F)(F)F)nn2-c2ccc(S(N)(=O)=O)cc2)cc1
inactive: [5] | [6] | [7]
active: [1] 33.7 µM | [2] 72.6 µM

CN(C)CCCN1c2ccccc2Sc2ccc(Cl)cc21
inactive: [9]
active: [8] 1.42 µM

CCc1nc(N)nc(N)c1-c1ccc(Cl)cc1
inactive: [10] | [7] | [11] | [12] | [3] | PGR (gene 5241)
active: [8] 2.94 µM

O=C1c2c(O)cccc2Cc2cccc(O)c21
active: NCBI gene 100848466 42.7 µM

CCc1cc(C2=C(C(=O)O)N(c3ccccc3C(F)(F)F)S(=O)(=O)c3ccccc32)cc2c1OCO2
active: [13] 25 µM

CCC(C)N(C)C(=O)c1cc2ccccc2c(-c2ccccc2Cl)n1 (stereo not given)
inactive: [5] | [6] | [10] | [7] | [11] | [2] | [12] | [3] | [14]
active: [1] 26 µM

CC(C)NCC(O)c1ccc(O)c(O)c1 (stereo not given)
inactive: [8] | [3] | [14] | [15]

CCCCC(CC)COC(=O)CCCCCCCC(=O)OCC(CC)CCCC (stereo not given)
inactive: [5] | [3]

CS(=O)(=O)c1ccc([C@@H](C[C@H]2CCC(=O)C2)C(=O)Nc2cnccn2)cc1Cl
active: [8] 0.0043 µM
inactive: [10] | [7] | [11] | [12] | [3]

O=[Si]=O
inactive: [5] | [10] | [7] | [11] | [12] | [3]

CN(C)C(=O)NC1(c2ccccc2)CCN(CC[C@@]2(c3ccc(F)c(F)c3)CN(C(=O)c3ccccc3)CCO2)CC1
active: [8] 0.276 µM
inactive: [9]

CC(=O)[C@@]1(O)CC[C@H]2[C@@H]3CCC4=CC(=O)CC[C@]4(C)[C@H]3CC[C@@]21C
active: NCBI gene 100848466 0.467 µM | [5] 15.4 µM | [13] 0.49 µM | PGR (gene 5241) 0.645 µM
inactive: [5] | [13] | [3] | [16]

CCCCCCCCCCCCCCOS(=O)(=O)O
inactive: [10] | [7] | [12] | [3]
active: NCBI gene 100848466 25 µM | [14] 3.99 µM

Cn1cnc2c1c(=O)[nH]c(=O)n2C
inactive: [8] | PGR (gene 5241)

COc1ccc(OC(F)(F)F)cc1CN[C@H]1CCCN[C@H]1c1ccccc1
active: [8] 7.67 µM | [9] 40.2 µM
inactive: [17] | [10] | [11] | [12] | [14]

CCCCCCCCCC[N+](C)(C)[O-]
inactive: [8] | [10] | [7] | [11] | [1] | [2] | [12] | [3]

CC(=O)O[C@]1(C(C)=O)CC[C@H]2[C@@H]3C=C(Cl)C4=CC(=O)[C@@H]5C[C@@H]5[C@]4(C)[C@H]3CC[C@@]21C
active: NCBI gene 100848466 0.0857 µM
inactive: [8] | [3] | [14]

O=C(N[C@@H](c1ccccc1)[C@@H]1CCCCN1)c1cccc(C(F)(F)F)c1Cl
active: [17] 25 µM
inactive: [10] | [7] | [18] | [12] | [3] | [14]

O=C1NC(=O)C(c2ccccc2)(c2ccccc2)N1
inactive: [17] | [15]

O=Cc1ccccc1C=O
inactive: [5] | [6] | [10] | [7] | [12] | [3] | PGR (gene 5241)
active: [13] 25 µM | [1] 75.3 µM | [2] 66.1 µM

CCN(CC)CCOc1ccc(C(=C(Cl)c2ccccc2)c2ccccc2)cc1
active: [8] 1.82 µM | NCBI gene 100848466 11.6 µM | [17] 34 µM | [13] 4.82 µM | [9] 13.5 µM | [3] 21.5 nM and 118 nM and 9.83 nM | [4] 16.1 µM and 11 µM and 12.5 µM | [16] 25.9 µM and 21 µM | [15] 14.9 µM and 12.2 µM and 16.3 µM
inactive: [16]

CCCCc1nc2cccnc2n1Cc1ccc(-c2ccccc2-c2nnn[nH]2)cc1
inactive: [8] | [10] | [9] | [7] | [12] | [3]

Cc1cc(Cc2ccc(N)c(C)c2)ccc1N
active: [13] 25 µM | [3] 67.6 µM
inactive: [5] | [15]

CSc1ccc(Oc2ccc(S(N)(=O)=O)cc2CN(C)C)cc1C
active: [8] 11.7 µM | [1] 80.7 µM | [2] 77 µM
inactive: [6] | [10] | [7] | [11] | [12] | [14] | PGR (gene 5241)
